# Whole data set: some 25,000 sequences, median “ln(normalized median fluorescence intensity)” near 6.7, cut for the highest 2% near 10. This excerpt belongs to a sample that is enriched for the highest values.
# System: PfHDP1 homeodomain (GST-tagged)
# Experiment: gcPBM binding intensity (ln(normalized median fluorescence intensity)); higher = stronger DNA binding
# Outline: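 Binding of GST-tagged P. falciparum DNA-binding domains, expressed in E. coli and used at about 25 μg on average, was carried out for 1 h in 1× PBS containing 1% milk, 0.2 mg/ml BSA, 0.5% salmon testes DNA and 0.03% Triton X-100. The target was an Agilent 4 × 180k array of primer-extended double-stranded 36-bp intergenic genomic probes plus negative controls, read with Alexa488 anti-GST antibody at 488 nm. Binding intensity is the highest Masliner-normalised natural-log median intensity across replicate spots of either probe orientation.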
row,Sequence,gcPBM binding intensity (ln)
1,TTAATAATAAAAAGGAGTACACTAATATACTATAAA [XGTACX_site2346],6.35
2,TATATTGCAAAAAGTACACACATAAATAAATACATA [CACACA_site6589],9.04
3,AAAATTAACCGTAACACACACACATATAAATATGTA [CACACA_site7791],6.55
4,AATAATATTAACACACGTACAAAAGCAAACAACCAA [XGTACX_site7410],7.16
5,TACCAATGCATAACGGTGCAAAAAAATAAGGAATAA,10.3
6,ATAAAAATATAAACATGTACATAAAAATCTATATAT [XGTACX_site405],6.72
7,AGGATATAAAGTTGTGCATGTCAAGTGCACCGTATT [TGCATGCA_site451],10.2
8,TGTATATATAAACATGCACACGTGGTTGTATATATA [CACACA_site9078],8.31
9,TATTTTATCATTTGCACACGCACACCGACATAAAAA [CACACA_site4348],10.6
10,AAAAATAGAGCAGCTCTCATATTTTTATGTGCAATA [CACACA_negctrl_site837],10.6
11,ATAAAGATATGACACACACACATATTATAGATATAT [CACACA_site7434],6.69
12,TTCATATTATAGTGCACACAAAAATATATATATGGT [CACACA_site2855],10.4
13,ACATCAAGCAGACACACACACACACCCACCCACCCA [CACACA_site8012],6.5
14,AAATGTGAAAAAGAGTGTACCCGACTTGAAATTAAG [XGTACX_site8621],6.92
15,TTATAATATATATAAAAGAAAAAAAATTATAATATA [CACACA_negctrl_site90],6.53
16,TAAAGATATAAATGCACACGTATTAAAAAAAAAATA [CACACA_site952],9.54
17,AACTTTTTTATATGCACACATAAACAAGGATATATA [CACACA_site2874],10.3
18,AGCACGCACAGACACACACACATATTTATATTTATA [CACACA_site6291],7.62
19,AAATAAAAAGGGTGCACACAAAAATATATATATATA [CACACA_site1728],10.4
20,AATATATTTATGCTCATGCACTTTTTTTTTTTTTTT [GTGCAC_site9654],10
21,TCAACAAATAAACTTTGTACATATATACAAAATATA [XGTACX_site4447],6.27
22,TTTTTTTCAATATTTGCACACGATTATAATATTTAA [CACACA_site2237],10.3
23,ATATATTTTATATGTGTGCACTATATATATATATAT,10.8
24,GTGTTTGAAAATAAAGCATGCAAATATATTTGAAAT [TGCATGCA_site386],7.23

row,Sequence,gcPBM binding intensity (ln)
1,TAATATATGTATTGCACACCTATAACCATTATTTCT [CACACA_site1498],10.5
2,ATCTAAAAATTTTACGCACACAAGTAAAAAAAAAAA [CACACA_site2485],7.14
3,ATTATCAATATGAAGGTGCATTTAAATAATATTTAC,9.62
4,TTCCAAAAAGTTATTACACACATATGTGCACATATA [CACACA_site6465],11.2
5,TTTTGAAAAAATTTTTATAAAAGAATAAAATTATTA [XGTACX_negctrl_site570],6.06
6,ATAATTATAAAATAAACACACATATATATTTATATG [CACACA_site440],6.29
7,AACAACAACTAATATGCACACATTTAAAAACAAAAT [CACACA_site2440],9.7
8,TTATATGTATATATAGTGCAGAACAAAAGATTATAT [GTGCAC_site9599],7.69
9,ACAAGATAATAGAGAAGTACTAATAAACATACACAA [XGTACX_site6617],6.9
10,AAAAAATATACATATACACACATATGTATATATAAT [CACACA_site8676],6.34
11,ATATGTACGCAAGGTGCACACTGGTGCATTAAAAAA [CACACA_site1801],11.5
12,AAACATAAAGAAAAAAAAAATATATATTTATTTATT [GTGCAC_negctrl_site357],6.33
13,TTTGTAGTTTGCACATGTACACATTTCAAAATAAAG [XGTACX_site7568],10.7
14,TATTTGTAAATCGATACACACATATATCTTAATATA [CACACA_site4273],6.28
15,ATTATATACATATATGCACACAAAAAAATATATATT [CACACA_site8508],9.93
16,AGAGAGATGACAAAAAGATGAATAACGTTAAGGGAT [XGTACX_negctrl_site120],7.4
17,AAAAAATTATAAAAGTGTACATATATATATATATAT [XGTACX_site154],9.48
18,CATGAATATTTTAATGTGCACATTTATCATTATATG,10.6
19,TATAATATTCCTTTTTAACACACATATGAACAAATA [CACACA_site7932],6.77
20,TGTGCTCAAAATTATGCACACACCTAAAATTAATTT [CACACA_site8950],10.7
21,ACATAAGATGAAAAATGTACATTCAAAAAATGAAAT [XGTACX_site3227],6.52
22,GTGTGCAAAAATTGTTGTACATTATATATAAAAAAA [XGTACX_site3246],10.6
23,GCGTGTGTACAATGAGTGCATATCTAAAGGGAAGAT,9.43
24,TTATGTTGTAAATGCACACATACATAAACTCAGTTT [CACACA_site5639],10.5

row,Sequence,gcPBM binding intensity (ln)
1,GATGATACACAGGTGTTGCACTTAAATGCAGTTCTT [GTGCAC_site9627],8.13
2,CACAAAATAAATTAAACACACAACATCATATATGTA [CACACA_site846],6.57
3,AATGTATATATGTAATGTACATATATAATGTATATA [XGTACX_site6510],6.6
4,ATTTTATTTTTGTGCACACTGATAAATTGAAAAGAG [CACACA_site2948],11.1
5,AAAATTATAAATCTTGCACACAAAAAAAATAATAAA [CACACA_site8771],8.27
6,ATACTAAATGAACACACACACATATAGATTTATAAC [CACACA_site6200],6.87
7,TTTATTTTATCATTTGCACACGCACCCAGACATAAA [CACACA_site4347],10.6
8,TATGATATCTATAATACACACATATACATAAGATCT [CACACA_site6652],6.6
9,TTTTTAATTTTGTGGGTGCTTTCGTGTTATTATATA,7.23
10,TAAAATATATAAAACTGTACATTTTAAAGGCACAAC [XGTACX_site8342],7.1
11,ATAACATGAACATATGTTACACAAACATACATACAT [XGTACX_negctrl_site365],6.77
12,GGGTTTTTAAAATGTAGTACATATGTAAACATCAAA [XGTACX_site1262],6.7
13,TTATTAGAAAAATGCACACCAAAAAAAAAAAAAAAA [CACACA_site2522],8.93
14,ATATCTTATAATACGGTGCACTTGACATGAACAACT [GTGCAC_site9987],10.3
15,ATATTATATAAATACACACACACATGCATGCACATA [CACACA_site4236],10.3
16,TTTTTTATTTATTGTTATACATCTTACTACTTATAA [GTGCAC_negctrl_site381],6.63
17,CAAAATATTTTTATAACACACATATATAGAATGTGC [CACACA_site1145],6.34
18,AACATTTTAAAACAGACACACACCAAAAAAAAAAAA [CACACA_site257],6.26
19,TACTTATTATGAAACACACACCAAAACTACAGAATA [CACACA_site6265],7.04
20,GAGTGAAATATGCAAACACACACGAGAAAAATGTAT [CACACA_site3196],7.15
21,TAATTATGCAGACACACACACACACCCAACTAAAAA [CACACA_site2569],7
22,TTAAAAAACCTTAGATGTACAGTTATATATAAAATA [XGTACX_site6688],6.37
23,TTAATATAACTTTTTGCACACTTAATTTTTTTTTTT [CACACA_site3364],10.2
24,TATATACATATATATACACACATATATATATTTTAT [CACACA_site3788],6.65

row,Sequence,gcPBM binding intensity (ln)
1,CGTATTATTTTATAAACACACAAGGGGGCATGTATA [CACACA_site6489],7.82
2,AAAATATTTATTACTTCACACATTATTGTATTTATA [CACACA_site5082],6.5
3,TTATAATTTTAATGTGCACACAATTAAAATATTATA [CACACA_site5172],10.2
4,TATCCTAACTTTAGATGTACACAAATAAAAAAAAAA [XGTACX_site4491],6.32
5,AGCACATAAATAATTAAACACACATTGTTCTAGACA [CACACA_site8746],6.3
6,TAATGTATTATATTTTGTTTTCTTCCACCAAAAAAA [XGTACX_negctrl_site64],6.41
7,TTGTTTTTCTTTGAATGTACTTAATGATTTCCAATT [XGTACX_site2499],6.44
8,TTTTTATATTTCAACATATCACAATTTTATATATCT [CACACA_negctrl_site178],6.43
9,TATTAATTATAAGATGCATGTGCAAAAATATGTTCC [TGCATGCA_site51],10.2
10,GCTAAACAATAGTTTGCACACAATTTAAATATATAT [CACACA_site193],10.3
11,TATATATATATAAGATGTACCCTTTGAAATAATAAT [XGTACX_site7215],8.66
12,AATAATTTGGTCTTATCAAAAATTAAAAATAAATAA [XGTACX_negctrl_site430],6.05
13,TATATATAAATATATGTGCACTTTTTATATTTATAT,9.06
14,CCATAATATTATAGACGTACGAATATATATAAAAGA [XGTACX_site7295],7.24
15,GCTAAAAGTATATGCACACACATATAGATGCACATA [CACACA_site6868],10.7
16,AATATAAAATAATGCACACATAAACAAAAAATCAAA [CACACA_site1371],10.4
17,TATTATATTATACATACACACCCATATAATATGTTT [CACACA_site8191],6.85
18,ATACTGTATAGTCGCACACAAAAATATAAAATATTT [CACACA_site6004],6.65
19,TTATATTTTCAGAATAGTACACATATATACATATAT [XGTACX_site2519],6.46
20,ATATTTTATATAATAGTGCAAATAATATTAAATAAT,9.78
21,GATCAAAATTATAGAAGTACTTTATATAAATAAAAT [XGTACX_site8161],6.41
